The source of these data is PubChem BioAssay (EPA / NIEHS).

Experiment [1] deals with Estrogen receptor beta (Homo sapiens) (UniProt Q92731). In words: OT_ER_ERbERb_0480: Odyssey Thera (OT) 8-hour HEK293T Protein-Complementation Assay for Estrogen Receptor-beta/-beta Homodimer (AID 2283357).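 Note: active means signal gain over DMSO baseline.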 An outline of the steps:
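Fluorescence intensity, nuclear for agonists and nuclear plus cytoplasmic for antagonists, was quantified by laser scanning cytometry versus vehicle after 8 h treatment. The cells were HEK293T stably carrying ER beta LBD fragment-complementation partners.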

The target of the next experiment is PGR (gene 5241) (UniProt P06401). In words: NVS_NR_hPR: NovaScreen (NVS) Nuclear Receptor Binding Assay for human Progestron Receptor (PR) (AID 2283360).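 Note: active means loss of bound radioligand signal versus DMSO baseline.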 Summed up:
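Cell-free radioligand binding using receptor protein extracted from T47D cells, read by scintillation counting 18 hours after dosing. Loss of signal relative to DMSO baseline indicates displacement; primary screen single concentration 25 uM in duplicate, actives followed in concentration series.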

Experiment [2] concerns guinea pig Dopamine Transporter (DAT), gene 100714898. In words: NVS_TR_gDAT: NovaScreen (NVS) Transporter Assay for guinea pig Dopamine Transporter (DAT) (AID 2283369).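 Note: active compounds lower bound radioligand signal relative to DMSO.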 Summed up:
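Test chemicals were incubated 2 h with guinea pig striatal membranes and a radioligand; bound label was separated by filtration and counted. Screening ran at 25 uM, followed by concentration-response testing to a 50 uM maximum.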

For experiment [3], the target named is human Dopamine Transporter (DAT), SLC6A3 (gene 6531) (UniProt Q01959). Kind of experiment: NVS_TR_hDAT: NovaScreen (NVS) Transporter Assay for human Dopamine Transporter (DAT) (AID 2283374).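 Note: activity means loss of bound radioligand signal relative to DMSO.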 An outline of the steps:
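Cell-free radioligand displacement binding at human DAT, 1 h after dosing, with filtration and scintillation counting. Primary screen in duplicate at 25 uM, actives then in concentration series. Loss of bound signal versus DMSO scored.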

Experiment [4] concerns the target Peroxisome proliferator-activated receptor gamma (Homo sapiens) (UniProt P37231). In words: NVS_NR_hPPARg: NovaScreen (NVS) Nuclear Receptor Binding Assay for human Peroxisome Proliferator-activated Receptor gamma (PPARg) (AID 2283370). An outline of the steps:
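Fluorescence polarization measures competitive binding to extracted PPARg in a cell-free format. Reading is taken at 2 h; activity is signal loss relative to DMSO. Screening at 25 uM in duplicate preceded confirmatory dose series.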

Experiment [5] deals with human Norepinephrine Transporter (NET), SLC6A2 (gene 6530) (UniProt P23975). In words: NVS_TR_hNET: NovaScreen (NVS) Transporter Assay for human Norepinephrine Transporter (NET) (AID 2283377). Summed up: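 Cell-free radioligand binding using CHO-derived membrane protein expressing human NET, read by filter scintillation counting 1 h after dosing; loss of signal vs DMSO. Initial duplicate screen at 25 uM, actives retested in concentration series.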

Experiment [6] addresses human Peroxisome Proliferator-activated Receptor alpha (PPARa), PPARA (gene 5465) (UniProt Q07869). In words: NVS_NR_hPPARa: NovaScreen (NVS) Nuclear Receptor Binding Assay for human Peroxisome Proliferator-activated Receptor alpha (PPARa) (AID 2283359).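 Note: activity means loss of TR-FRET signal versus DMSO baseline.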 Summed up: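 Cell-free TR-FRET binding assay with extracted PPARα protein, read 1 h after dosing. Primary screen in duplicate at 25 uM, with actives retested in concentration series. Loss of signal versus DMSO.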

The target of experiment [7] is human Thyroid Receptor Alpha (TRa), THRA (gene 7067) (UniProt P10827). In words: NVS_NR_hTRa_Antagonist: NovaScreen (NVS) Nuclear Receptor Binding Assay for human Thyroid Receptor Alpha Antagonism (TRa) (AID 2283362). An outline of the steps:
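Chemicals were first screened in duplicate at 25 uM, then actives were retested in concentration series. Binding to the extracted receptor was measured 1 h after dosing by AlphaLISA chemiluminescence, with decreased signal versus DMSO scored as activity.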

Experiment [8] concerns the target Nuclear receptor subfamily 1 group I member 2 (Homo sapiens) (UniProt O75469). Kind of experiment: NVS_NR_hPXR: NovaScreen (NVS) Nuclear Receptor Binding Assay for human Pregnane X Receptor (PXR) (AID 2283365).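 Note: a drop in FRET signal versus DMSO baseline means the compound binds.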 Summed up: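 Binding was measured by time-resolved fluorescence resonance energy transfer after a 2 h exposure of extracted human PXR protein without cells. Compounds were first tested at 25 uM in duplicate, with concentration series for actives; DMSO defined baseline.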

For experiment [9], the target named is Glucocorticoid receptor (Homo sapiens) (UniProt P04150). Kind of experiment: NVS_NR_hGR: NovaScreen (NVS) Nuclear Receptor Binding Assay for human Glucocorticoid Receptor (GR) (AID 2283363).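 For AC50: activity is loss of specific radioligand binding signal relative to DMSO.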 An outline of the steps: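 Cell-free radioligand displacement assay on extracted human GR, read 16 h after dosing by filter-based scintillation counting. Screened in duplicate at 25 uM, then concentration series for actives; loss of signal versus DMSO baseline.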

Experiment [10] has as its target human Serotonin Transporter (SERT), SLC6A4 (gene 6532) (UniProt P31645). Kind of experiment: NVS_TR_hSERT: NovaScreen (NVS) Transporter Assay for human Serotonin Transporter (SERT) (AID 2283372). An outline of the steps:
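Radioligand binding to native SERT in human platelet membranes, read by filter-based scintillation counting 1 h after dosing. Primary screen in duplicate at 25 uM; actives followed up in concentration series; loss of signal versus DMSO baseline.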

For experiment [11], the target named is rat Serotonin Transporter (SERT), Slc6a4 (gene 25553) (UniProt P31652). In words: NVS_TR_rSERT: NovaScreen (NVS) Transporter Assay for rat Serotonin Transporter (SERT) (AID 2283375). An outline of the steps:
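Steps: rat forebrain membranes dosed with chemical (25 uM duplicate primary; concentration series for actives); 1 h incubation; labelled ligand bound, filtered, counted by scintillation. Activity scored as signal loss vs DMSO.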

Experiment [12] concerns the target Retinoic acid receptor alpha (Homo sapiens) (UniProt P10276). Kind of experiment: NVS_NR_hRARa_Agonist: NovaScreen (NVS) Nuclear Receptor Binding Assay for human Retinoic Acid Alpha Receptor Agonism (RAR) (AID 2283361). Summed up: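 Cell-free TR-FRET binding readout with extracted receptor protein, read 2 hours after dosing; gain-of-signal fitted relative to DMSO. Screened in duplicate at 25 uM, actives then run in concentration-response.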

Inconclusive results are not listed. More than one record can exist for a structure, and the calls need not agree. Calls of active or inactive are those of the source. Rule for the calls: active = hit-call score of the fitted dose curve at least 0.9, where 1 is the maximum; inconclusive = response in the unintended direction; inactive = score below 0.9.

Chain of Estrogen receptor beta (Homo sapiens) (Q92731 whole entry, looked up, the tested form may be a part): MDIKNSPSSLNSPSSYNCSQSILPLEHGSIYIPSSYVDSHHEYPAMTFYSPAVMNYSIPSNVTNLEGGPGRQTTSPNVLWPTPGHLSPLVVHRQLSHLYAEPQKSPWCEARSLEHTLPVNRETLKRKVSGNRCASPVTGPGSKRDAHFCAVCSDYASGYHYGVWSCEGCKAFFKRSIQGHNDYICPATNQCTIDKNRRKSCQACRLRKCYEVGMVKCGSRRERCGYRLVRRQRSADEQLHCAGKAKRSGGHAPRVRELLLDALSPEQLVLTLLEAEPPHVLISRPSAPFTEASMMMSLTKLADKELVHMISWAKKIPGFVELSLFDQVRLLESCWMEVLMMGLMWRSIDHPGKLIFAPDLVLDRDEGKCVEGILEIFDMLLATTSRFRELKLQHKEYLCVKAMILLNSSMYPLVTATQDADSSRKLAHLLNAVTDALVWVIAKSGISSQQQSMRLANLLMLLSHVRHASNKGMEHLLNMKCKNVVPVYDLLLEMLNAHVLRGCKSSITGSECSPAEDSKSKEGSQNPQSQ
Chain of PGR (gene 5241) (P06401 whole entry, looked up): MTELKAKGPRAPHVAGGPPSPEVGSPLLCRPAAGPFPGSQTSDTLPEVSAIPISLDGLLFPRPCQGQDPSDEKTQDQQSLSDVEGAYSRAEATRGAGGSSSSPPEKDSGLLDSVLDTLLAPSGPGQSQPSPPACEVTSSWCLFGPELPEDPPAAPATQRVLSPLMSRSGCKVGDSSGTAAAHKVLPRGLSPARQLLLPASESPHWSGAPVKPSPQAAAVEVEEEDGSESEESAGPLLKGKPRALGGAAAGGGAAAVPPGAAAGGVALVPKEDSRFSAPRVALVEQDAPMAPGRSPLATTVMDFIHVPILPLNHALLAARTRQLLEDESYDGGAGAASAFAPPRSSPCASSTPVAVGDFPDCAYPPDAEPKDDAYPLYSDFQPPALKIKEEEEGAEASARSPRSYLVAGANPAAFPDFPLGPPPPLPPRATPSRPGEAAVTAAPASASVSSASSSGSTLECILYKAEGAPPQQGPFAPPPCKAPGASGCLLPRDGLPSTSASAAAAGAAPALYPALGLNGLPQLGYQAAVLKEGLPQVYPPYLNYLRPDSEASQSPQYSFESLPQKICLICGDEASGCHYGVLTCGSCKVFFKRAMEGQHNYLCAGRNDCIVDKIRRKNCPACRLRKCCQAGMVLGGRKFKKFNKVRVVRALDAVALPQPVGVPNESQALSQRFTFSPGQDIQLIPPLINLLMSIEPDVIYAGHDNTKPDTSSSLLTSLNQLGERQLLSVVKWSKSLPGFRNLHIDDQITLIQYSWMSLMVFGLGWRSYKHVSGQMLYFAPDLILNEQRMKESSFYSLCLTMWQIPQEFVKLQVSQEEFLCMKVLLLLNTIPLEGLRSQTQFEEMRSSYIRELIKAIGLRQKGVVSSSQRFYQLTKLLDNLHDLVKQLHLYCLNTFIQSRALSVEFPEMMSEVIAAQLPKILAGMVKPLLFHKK
Chain of human Dopamine Transporter (DAT), SLC6A3 (gene 6531) (Q01959 whole entry, looked up): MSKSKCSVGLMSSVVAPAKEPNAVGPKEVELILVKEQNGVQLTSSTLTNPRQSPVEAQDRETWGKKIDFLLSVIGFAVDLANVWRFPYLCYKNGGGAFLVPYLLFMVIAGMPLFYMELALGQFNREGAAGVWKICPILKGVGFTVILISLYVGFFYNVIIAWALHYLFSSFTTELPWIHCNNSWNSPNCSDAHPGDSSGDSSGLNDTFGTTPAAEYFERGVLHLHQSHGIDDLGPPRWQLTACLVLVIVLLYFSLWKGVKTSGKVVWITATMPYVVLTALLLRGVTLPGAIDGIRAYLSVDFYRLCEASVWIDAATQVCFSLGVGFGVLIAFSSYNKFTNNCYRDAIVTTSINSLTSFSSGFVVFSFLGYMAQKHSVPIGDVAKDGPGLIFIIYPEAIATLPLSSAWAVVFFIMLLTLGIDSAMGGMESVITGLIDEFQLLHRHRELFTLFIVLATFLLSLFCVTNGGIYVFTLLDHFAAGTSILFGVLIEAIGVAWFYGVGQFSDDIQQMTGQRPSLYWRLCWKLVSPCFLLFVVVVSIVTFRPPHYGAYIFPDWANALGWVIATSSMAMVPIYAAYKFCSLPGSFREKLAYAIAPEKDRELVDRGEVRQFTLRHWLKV
Chain of Glucocorticoid receptor (Homo sapiens) (P04150 whole entry, looked up): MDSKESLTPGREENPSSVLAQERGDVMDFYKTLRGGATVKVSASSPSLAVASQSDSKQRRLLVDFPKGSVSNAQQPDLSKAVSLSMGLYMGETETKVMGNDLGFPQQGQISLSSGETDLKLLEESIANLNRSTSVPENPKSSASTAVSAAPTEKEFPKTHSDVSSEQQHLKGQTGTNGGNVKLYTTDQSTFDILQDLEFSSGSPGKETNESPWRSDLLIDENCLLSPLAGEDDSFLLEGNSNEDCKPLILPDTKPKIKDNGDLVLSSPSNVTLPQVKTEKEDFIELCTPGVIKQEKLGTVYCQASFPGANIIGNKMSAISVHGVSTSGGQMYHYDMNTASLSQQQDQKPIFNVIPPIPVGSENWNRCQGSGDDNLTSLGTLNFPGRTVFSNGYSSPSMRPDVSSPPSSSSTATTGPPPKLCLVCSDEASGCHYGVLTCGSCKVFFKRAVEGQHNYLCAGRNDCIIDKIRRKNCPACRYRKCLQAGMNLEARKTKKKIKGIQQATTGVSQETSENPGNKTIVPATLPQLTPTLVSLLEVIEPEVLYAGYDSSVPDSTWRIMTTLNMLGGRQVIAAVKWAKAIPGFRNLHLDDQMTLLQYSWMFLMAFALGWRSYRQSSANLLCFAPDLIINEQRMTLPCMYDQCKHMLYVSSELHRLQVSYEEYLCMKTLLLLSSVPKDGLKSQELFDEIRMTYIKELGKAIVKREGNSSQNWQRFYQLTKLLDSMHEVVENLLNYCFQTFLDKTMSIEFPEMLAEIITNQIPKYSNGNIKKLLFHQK
Chain of human Thyroid Receptor Alpha (TRa), THRA (gene 7067) (P10827 whole entry, looked up): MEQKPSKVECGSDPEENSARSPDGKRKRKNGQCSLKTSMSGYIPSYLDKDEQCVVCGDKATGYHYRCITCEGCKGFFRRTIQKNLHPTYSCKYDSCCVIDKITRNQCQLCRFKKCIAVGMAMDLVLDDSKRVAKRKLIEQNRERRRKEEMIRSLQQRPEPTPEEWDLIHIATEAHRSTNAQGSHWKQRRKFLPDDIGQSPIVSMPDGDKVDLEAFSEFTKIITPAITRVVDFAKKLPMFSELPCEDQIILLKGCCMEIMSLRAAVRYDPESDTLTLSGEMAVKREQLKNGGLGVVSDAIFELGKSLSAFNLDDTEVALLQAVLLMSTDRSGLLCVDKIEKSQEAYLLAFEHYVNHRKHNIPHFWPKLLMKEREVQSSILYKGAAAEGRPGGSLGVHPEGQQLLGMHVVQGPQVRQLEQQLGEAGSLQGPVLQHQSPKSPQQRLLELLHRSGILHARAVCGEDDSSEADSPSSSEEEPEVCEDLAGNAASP
Chain of Peroxisome proliferator-activated receptor gamma (Homo sapiens) (P37231 whole entry, looked up): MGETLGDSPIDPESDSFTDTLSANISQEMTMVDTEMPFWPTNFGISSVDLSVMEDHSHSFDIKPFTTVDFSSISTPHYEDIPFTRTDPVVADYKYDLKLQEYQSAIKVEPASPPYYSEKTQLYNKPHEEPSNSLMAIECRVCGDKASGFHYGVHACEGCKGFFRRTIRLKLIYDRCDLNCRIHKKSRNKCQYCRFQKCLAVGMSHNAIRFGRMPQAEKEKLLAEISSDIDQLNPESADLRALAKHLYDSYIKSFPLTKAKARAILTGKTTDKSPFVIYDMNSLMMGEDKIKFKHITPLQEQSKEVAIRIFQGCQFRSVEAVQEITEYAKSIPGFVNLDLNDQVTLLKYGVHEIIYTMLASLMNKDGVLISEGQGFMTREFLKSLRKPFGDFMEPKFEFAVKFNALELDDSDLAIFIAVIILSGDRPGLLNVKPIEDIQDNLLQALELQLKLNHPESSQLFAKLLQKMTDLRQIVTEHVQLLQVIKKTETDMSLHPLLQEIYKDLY
Chain of Nuclear receptor subfamily 1 group I member 2 (Homo sapiens) (O75469 whole entry, looked up): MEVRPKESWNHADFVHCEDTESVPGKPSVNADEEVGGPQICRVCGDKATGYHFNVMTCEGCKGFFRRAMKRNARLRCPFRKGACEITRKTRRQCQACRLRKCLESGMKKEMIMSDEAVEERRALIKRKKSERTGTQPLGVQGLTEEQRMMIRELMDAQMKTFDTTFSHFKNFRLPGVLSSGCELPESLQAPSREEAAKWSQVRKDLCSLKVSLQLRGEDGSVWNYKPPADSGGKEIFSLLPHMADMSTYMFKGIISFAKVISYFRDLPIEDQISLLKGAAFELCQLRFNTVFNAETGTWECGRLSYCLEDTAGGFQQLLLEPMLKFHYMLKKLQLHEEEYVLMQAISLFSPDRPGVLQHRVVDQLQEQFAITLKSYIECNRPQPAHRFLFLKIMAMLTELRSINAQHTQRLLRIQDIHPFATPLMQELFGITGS
Chain of Retinoic acid receptor alpha (Homo sapiens) (P10276 whole entry, looked up): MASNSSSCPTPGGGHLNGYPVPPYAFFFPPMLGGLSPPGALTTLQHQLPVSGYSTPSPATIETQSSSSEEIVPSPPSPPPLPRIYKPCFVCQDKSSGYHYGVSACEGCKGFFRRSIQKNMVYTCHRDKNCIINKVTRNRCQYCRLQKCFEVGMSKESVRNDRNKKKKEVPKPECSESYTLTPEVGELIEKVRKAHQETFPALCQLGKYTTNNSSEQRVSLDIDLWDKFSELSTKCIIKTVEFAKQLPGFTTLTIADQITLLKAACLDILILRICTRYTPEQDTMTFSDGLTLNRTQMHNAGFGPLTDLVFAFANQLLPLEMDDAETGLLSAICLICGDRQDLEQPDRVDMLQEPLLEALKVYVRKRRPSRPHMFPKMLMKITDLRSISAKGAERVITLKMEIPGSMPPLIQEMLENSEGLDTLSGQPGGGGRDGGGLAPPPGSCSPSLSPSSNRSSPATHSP

For `CC1(C(=O)Nc2ccc(O)c(Cl)c2Cl)CCCCC1`, the half-maximal activity concentration (AC50) in experiment [1] is 22.2 µM (active); in [2], 3.33 µM (active); in [3], 4.68 µM (active). Moreover, in the experiment with PGR (gene 5241), the call was inactive.
For the compound `CC(=NC#N)N(C)Cc1ccc(Cl)nc1`, the result in experiment [1] and in [4] was inactive.
As for `CC(Oc1cccc(Cl)c1)C(=O)O` (stereo unspecified), the call in experiment [1] and in [5] was inactive.
On to `CN(C)[C@@H]1C(=O)C(C(N)=O)=C(O)[C@@]2(O)C(=O)C3=C(O)c4c(O)cccc4[C@@](C)(O)[C@H]3[C@H](O)[C@@H]12`, for which the figures for the AC50 in [6], in [8] and in experiment [4] were 14.1 µM (active), 2.08 µM (active) and 20.2 µM (active), respectively. Besides, the compound was classed as inactive in [7], in experiment [8] and in experiment [4].
In the case of `O=C(O)c1cc(Oc2ccc(C(F)(F)F)cc2Cl)ccc1[N+](=O)[O-]`, in [1], the result was inactive. Also, in [4], the AC50 was 9.58 µM (active).
In the case of `CCOP(=S)(OCC)Oc1ccc([N+](=O)[O-])cc1`, the AC50 with PGR (gene 5241) is 14.6 µM (active); in experiment [9] it was 6.96 µM (active); in experiment [10], 7.25 µM (active); in [11], 8.93 µM (active). Moreover, the compound was called inactive in experiment [7] and in experiment [4].
On to `COP(=O)(NC(C)=O)SC` (stereo unspecified), for which the compound was called inactive in [1] and in [4]. Besides, the AC50 in experiment [9] is 1.66 µM (active).
As for `CCc1cnc(C2=NC(C)(C(C)C)C(=O)N2)c(C(=O)O)c1` (stereo unspecified), in experiment [7], the AC50 was 17.7 µM (active).
As for `CCOC(=O)COc1cc(-c2nn(C)c(OC(F)F)c2Cl)c(F)cc1Cl`, the call in [12] was inactive.
On to `CCOP(=S)(OCC)Oc1cc(C)nc(C(C)C)n1`, for which the compound was classed as inactive (in the experiment with PGR (gene 5241); in [9]).
Regarding `CNC(=O)ON=C(C)SC`, the compound was called inactive (in experiment [1]; in the experiment with PGR (gene 5241); in experiment [9]).
With `O=[N+]([O-])c1cc(C(F)(F)F)c(Cl)c([N+](=O)[O-])c1Nc1ncc(C(F)(F)F)cc1Cl`, the result in experiment [12] and in experiment [3] was inactive. Moreover, the AC50 in experiment [4] was 0.319 µM (active).
As to `CC(C)[C@H](C(=O)O[C@H](C#N)c1cccc(Oc2ccccc2)c1)c1ccc(Cl)cc1`, the call in [1] and in experiment [4] was inactive. For the same compound, in experiment [3], the AC50 is 16.2 µM (active).
For the compound `C#CCC1=C(C)C(OC(=O)C2C(C=C(C)C)C2(C)C)CC1=O` (stereo unspecified), the call in experiment [1] was inactive. For the same compound, the AC50 in [2] was 9.21 µM (active); in [3], 12 µM (active).
